# Sampled rows, rich in hits. Any-hit rate of the full collection: about 2.7%.
# CFTR F508del cor: F508del CFTR correction, initial screen, CFBE line, single point; CFBE cells, YFP halide quenching; stimulated with forskolin plus potentiator P3; % fluorescence drop versus neutral controls; activity (quench increase), % at 7.58 µM; 350,000 tested, 0.36% active; AID 720511, 2013;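 active means mean added fluorescence quench of at least 8% versus neutral control, with both replicates also reaching 8%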;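 further: cells transiently co-express mutant CFTR-F508del with the halide-sensitive YFP; corrector assay measuring rescue of mutant channel to the surface after 24 h compound exposure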
# CendR NRP1 mod: modulators of CendR peptide binding to NRP-1, primary screen, biochemical, fluorescence polarization, uHTS; Neuropilin-1 (Homo sapiens), O14786; FAM-RPARPAR peptide binding to NRP-1; inhibition, % at 25 µM; 360,000 tested, 0.85% active; AID 602438, 2012;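 active means inhibition or corrected inhibition above about 18%, plus a signal ratio from 0.5 to 1.5, limit read from the data, passing the limit was not always enough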
# ATG4B inh: ATG4B protease inhibitors, primary screen, biochemical, fluorescence, uHTS; ATG4B cleavage of LC3-PLA2, NBD-HPC fluorescence, 1 h; Cysteine protease ATG4B (Homo sapiens), Q9Y4P1; inhibition, % at 8.33 µM; AID 504462, 2011; 340,000 tested, 0.51% active; in the data active means inhibition above about 40%
# Target sequence (Q9Y4P1 whole entry, looked up): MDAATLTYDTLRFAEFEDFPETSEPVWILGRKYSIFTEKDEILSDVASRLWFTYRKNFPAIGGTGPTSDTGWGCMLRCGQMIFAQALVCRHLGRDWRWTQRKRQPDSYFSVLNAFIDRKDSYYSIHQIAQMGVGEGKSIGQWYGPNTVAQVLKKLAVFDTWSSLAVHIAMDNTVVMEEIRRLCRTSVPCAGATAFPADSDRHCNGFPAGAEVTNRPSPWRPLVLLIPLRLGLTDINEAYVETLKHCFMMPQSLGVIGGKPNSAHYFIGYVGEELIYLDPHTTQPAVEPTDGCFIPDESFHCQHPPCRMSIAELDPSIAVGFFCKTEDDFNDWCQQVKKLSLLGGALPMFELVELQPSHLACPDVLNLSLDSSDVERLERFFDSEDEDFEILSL
# MPTP inh: mitochondrial permeability transition pore inhibitors, primary screen, biochemical, isolated mouse mitochondria, absorbance | Ca2+ swelling absorbance, 30 min | inhibition, % at 10 µM | 360,000 tested, 1.4% active | AID 602449, 2012;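 active means inhibition of 50% or more, scaled per plate between neutral and stimulator controls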;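 further: 0% = DMSO wells given calcium and 100% = 1 mM EGTA wells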
# SKN-1 block: suppressors of acrylamide-induced Pgst-4::GFP reporter in worms, primary screen, SKN-1 inhibitor project, whole organism, uHTS, GFP/RFP fluorescence ratio, strain VP596; C. elegans VP596 Pgst-4::GFP/RFP ratio, 24 h; inhibition, % at 21.8 µM; 360,000 tested, 0.49% active; AID 624304, 2012;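 active means interference check ratio from 0.5 to 1.5 plus GFP to RFP signal ratio inhibition reaching or exceeding a fixed threshold, cut at about 30% in these data, passing the limit was not always enough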
# An asterisk follows results filed as active; x = no result given; ! = repeats disagree.
SMILES,CFTR F508del cor,CendR NRP1 mod,ATG4B inh,MPTP inh,SKN-1 block
Cc1nc2sc(C(c3ccco3)N3CC(C)OC(C)C3)c(O)n2n1 (stereo not drawn),x,19.0*,-12.6,0.8,1.7
COc1ccc(C(=O)C2CC2c2ccc3c(c2)OCO3)cc1 (stereo not drawn),-0.1,28.2*,-4.6,-0.3,-2.8
O=C(COC(=O)c1ccc(F)c([N+](=O)[O-])c1)NC(=O)NCc1ccccc1,-1.0,22.4*,-10.4,-1.3,-4.1
CN(C)S(=O)(=O)c1cccc(NC(=S)NC(=O)c2ccco2)c1,0.4,2.8,3.6,-1.7,-2.2
Cc1c(Cl)c([N+](=O)[O-])nn1CCCC(=O)Nc1c(Cl)cccc1Cl,x,2.8,19.9,1.0,-2.7
COc1cc(/C=C(\C#N)c2nc3ccccc3o2)ccc1O,3.0,133.8,-19.1,14.2,0.6
C[C@@H]1CN([C@H](C)CO)C(=O)c2cc(C#CC(C)(C)O)cnc2O[C@H]1CN(C)C(=O)C1CCOCC1,-0.9,x,x,x,x
CC(/C=N/N1CCN(c2ccccc2)CC1)=C\c1ccco1,-1.8,-5.4,-8.4,1.5,-3.8
O=C(Nc1cc(F)ccc1F)N1CC(=O)N2[C@@H](CO)[C@H](c3ccc(-c4cccc(F)c4)cc3)[C@@H]2C1,4.8,x,x,x,x
COC/C=C/C1=CC2=CC(=O)C(C)(OC(=O)c3cnc4ccccc4n3)C(=O)C2=CN1CCOC (stereo not drawn),-0.1,32.1*,-0.7,-1.2,19.2
COc1cc2c(C#CCCO)c(-c3ccc(C#N)cc3)oc(=O)c2cc1OC,-0.8,3.9,-5.5,-0.6,15.8
N#C/C(=C\c1ccc(Cl)cc1Cl)c1n[nH]c(Cn2cncn2)n1,x,-4.0,-5.4,2.2,44.1*
CCOC(=O)c1c(=O)n(O)c2ccc(OC)cc2[n+]1[O-],x,25.2*,-12.8,-0.8,-3.9
COc1ccc(NC(=O)NNC(=O)C(O)(c2ccccc2)c2ccccc2)cc1,0.0,28.2*,-0.2,-0.6,2.7
COc1ccc(NC(=O)N2CC(=O)N3[C@H](CO)[C@@H](c4ccc(/C=C/c5ccccc5)cc4)[C@@H]3C2)cc1,-0.4,x,x,x,x
CO[C@H]1CN(C)C(=O)c2ccc(NS(=O)(=O)CC(F)(F)F)cc2OC[C@H](C)N(CC2CCCCC2)C[C@H]1C,0.9,x,x,x,x
COc1c(Br)cc([N+](=O)[O-])c(OC)c1C(=O)NC(=O)Nc1c(Cl)cccc1Cl,1.3,-2.4,-1.9,4.1,31.6
Cc1ccc(N/C=C/C(=O)c2cccs2)cc1C,-1.6,-18.5,14.2,1.2,39.2*
Cc1cccc(Nc2nc(-c3cccs3)cs2)n1,x,21.9,-2.5,1.2,36.3*
Cn1c(SCC(=O)Nc2ccccc2F)nc2c(c1=O)SCC2,-1.1,11.6,0.5,3.2,9.1
Cc1noc(C)c1NC(=O)N(C)C[C@@H]1Oc2ccc(NC(=O)Nc3ccc(C(F)(F)F)cc3)cc2CC(=O)N([C@@H](C)CO)C[C@H]1C,-2.0,x,x,x,x
C=CCN1C=C2C(=O)C(C)(OC(=O)c3cnc4ccccc4n3)C(=O)C=C2C=C1/C=C/COC (stereo not drawn),2.2,31.4*,0.2,-0.2,2.9
CN(C(=O)OC(C)(C)C)c1ccc(-c2nc3ccccc3s2)cc1,5.4,2.5,-11.8,2.0,43.4*
CC(C)NC(=O)NCC[C@H]1CC[C@@H](NS(=O)(=O)c2ccc(-c3ccccc3)cc2)[C@H](CO)O1,0.0,x,x,x,x
CO[C@H]1CN(C)C(=O)c2ccc(NC(=O)Nc3cccc(F)c3)cc2OC[C@H](C)N(C(C)=O)C[C@H]1C,-2.8,x,x,x,x
SMILES,CFTR F508del cor,CendR NRP1 mod,ATG4B inh,MPTP inh,SKN-1 block
COc1ccc(N2CS(=O)CC2=O)cc1 (stereo not drawn),-1.5,26.6*,-1.1,1.1,-5.7
Cn1nnnc1SCC(=O)N1CCN(c2ccccc2)CC1,x,16.4,-7.6,-0.2,-7.3
COc1ccc(C)cc1N(CC(=O)N1CCc2ccccc2C1)S(C)(=O)=O,2.1,26.5*,-10.6,-0.1,7.7
Cc1ccc(C(=O)COC(=O)CN2C(=O)C3C4CCC(C4)C3C2=O)cc1C (stereo not drawn),-0.5,24.4*,-4.0,-1.3,-5.7
C[C@H](CO)N1C[C@H](C)[C@H](CN(C)C(=O)c2cccnc2)Oc2ncc(C3=CCCCC3)cc2C1=O,-3.5,x,x,x,x
CCC(=O)N1CCN(c2nc3ccccc3s2)CC1,x,-21.9,-2.5,-0.7,-5.6
COC(=O)c1ccc(CS(=O)(=O)c2ccc(F)cc2)o1,9.5*,3.3,-0.6,0.4,-10.1
Cc1sc2ncnc(N3CCC(C(=O)NNC(=O)COc4ccc(Cl)cc4)CC3)c2c1C,0.8,3.9,-7.3,0.4,20.9
CC(/C=N/N1CCN(c2ccccn2)CC1)=C\c1ccccc1,x,0.2,1.1,2.5,66.8*
COc1ccc(Nc2nnc(Cc3ccc(Cl)cc3)c(=O)[nH]2)c(OC)c1,x,5.9,-8.7,4.9,0.4
C=C1C(=O)O[C@H]2[C@H]1[C@H](OC(=O)/C(C)=C\C)C[C@]1(CO1)[C@@H]1[C@H](OC(C)=O)C=C(C)[C@]21O,-1.8,2.2,-4.3,-0.8,-3.1
COC(=O)c1cccc(NC(=O)CSc2nnc(COc3ccc(C#N)cc3)n2-c2ccccc2)c1,x,-4.9,-13.0,2.4,-13.1
C[C@@H]1CN([C@H](C)CO)S(=O)(=O)c2ccc(-c3ccc(C#N)cc3)cc2O[C@H]1CN(C)Cc1ccccn1,12*,x,x,x,x
CCN1[C@@H]2c3ccc(-c4ccncc4)c(=O)n3C[C@H]1[C@H](CO)[C@H]2C(=O)NCCc1cn(C)cn1,2.1,x,x,x,x
C[C@H](CO)N1C[C@H](C)[C@H](CN(C)C(=O)Nc2ccc(N3CCN(C)CC3)cc2)OCc2cn(nn2)CCCC1=O,1.1,x,x,x,x
NC(=O)N1c2ccccc2CC(=O)c2ccccc21,-1.1,34.8*,-9.0,1.0,-11.6
C=C1CCN(C(C(=O)OC)C(C)C)S(=O)(=O)c2ccc(F)cc21 (stereo not drawn),-0.7,27.7*,0.0,-0.6,-1.1
COc1ccc(Oc2c(C=O)c3ccccc3n2C)cc1,x,26.0*,3.1,-0.3,1.9
Cc1c(C(=O)Nc2ccc(OC(F)(F)F)cc2)sc2nc3n(c(=O)c12)CCC3,x,43.7*,5.0,24.3,-5.1
COc1ccc(N/N=C(/C#N)S(=O)(=O)c2nsc(C)c2C#N)cc1,x,2.1,-2.7,0.7,-0.7
CC(C)(C)[S@](=O)N1Cc2cc(C(=O)NCCc3ccncc3)nc(-c3cccc(-c4ccccc4)c3)c2[C@@H]1CCO,-1.4,x,x,x,x
O=C(C=Cc1ccccc1Cl)c1ccccc1,-4.1,-15.3,0.4,-1.5,-4.6

# Bioassay records (PubChem)
